Screening data deposited in PubChem by several laboratories.
Mcl1-Noxa inh – Mcl-1/Noxa interaction inhibition; AID 1022; TR-FRET Mcl-1/Noxa peptide binding, 2 h; inhibition, % at 21.7 µM; 220,000 compounds, 1.5% hits;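 active means compounds that cut the protein-peptide binding signal by more than 50% relative to plate controls in a single-dose test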;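 further: His-tagged Mcl-1 with rhodamine Noxa BH3 peptide and terbium anti-His antibody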
Target sequence (Q07820 whole entry, looked up): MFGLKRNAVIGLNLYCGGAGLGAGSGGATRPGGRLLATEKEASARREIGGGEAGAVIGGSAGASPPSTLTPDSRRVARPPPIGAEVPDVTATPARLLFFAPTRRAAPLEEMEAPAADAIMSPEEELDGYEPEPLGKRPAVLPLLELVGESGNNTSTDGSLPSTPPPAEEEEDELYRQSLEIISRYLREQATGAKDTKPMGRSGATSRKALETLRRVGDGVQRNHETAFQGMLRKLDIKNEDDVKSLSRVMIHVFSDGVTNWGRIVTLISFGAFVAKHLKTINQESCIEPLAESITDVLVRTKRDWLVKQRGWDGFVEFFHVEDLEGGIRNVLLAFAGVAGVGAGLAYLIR
GLD-1 TGE inh – GLD-1-TGE RNA interaction inhibition (C. elegans) | Q17339 | purified GLD-1 + fluorescein TGE RNA, fluorescence polarization | inhibition, % at 5.96 µM | 320,000 compounds, 0.44% hits;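 active means percent inhibition above a per-plate cutoff, the plate mean of test compounds plus 3 SD, cut at about 30% in these data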
Mcl-1 Bim block – inhibitors of Bim-Mcl-1 interaction, human | Bead-based flow cytometry, Bim peptide-Mcl-1 binding | inhibition, % at 10 µM | 190,000 compounds, 0.1% hits | AID 1009; in the data active means inhibition above about 40%
Bcl-xL primary – Bcl-xL (human) inhibition; GST-Bcl-xL / FITC-Bim BH3 peptide fluorescence polarization; inhibition, % at 10.9 µM; 320,000 compounds, 0.7% hits;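 active means inhibition above the mean of all tested compounds plus 3 SD, cutoff set per campaign, cut at about 30% in these data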;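 further: inhibitors lower millipolarization by displacing the labeled peptide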
Target sequence (Q07817 whole entry, looked up): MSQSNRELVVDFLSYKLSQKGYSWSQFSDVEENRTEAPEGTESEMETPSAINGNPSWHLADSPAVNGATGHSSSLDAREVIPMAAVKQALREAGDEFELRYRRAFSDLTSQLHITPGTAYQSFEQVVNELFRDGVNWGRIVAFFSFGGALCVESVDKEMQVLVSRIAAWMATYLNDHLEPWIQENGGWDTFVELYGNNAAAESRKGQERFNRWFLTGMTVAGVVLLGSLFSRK
MCL1 BIM primary – disrupts human MCL1 binding to BIM-BH3 peptide; inhibition, % at 10.9 µM; 320,000 compounds, 0.68% hits; AID 2057; GST-MCL1 / FITC-Bim-BH3 fluorescence polarization;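 active means inhibition above the mean inhibition of all tested compounds plus 3 SD, set per campaign, cut at about 40% in these data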;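 further: higher means more loss of mP so more displacement of Bim peptide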
Mcl1-Bid inh – disrupts binding of human Mcl-1 to Bid peptide; TR-FRET Mcl-1/Bid-Dy647 peptide binding, 1536-well; inhibition, % at 21.7 µM; 220,000 compounds, 0.97% hits; AID 1021;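 active means compounds that cut the binding signal by more than half at the single screening dose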;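 further: His-tagged Mcl-1 with europium anti-His antibody binding Bid BH3 peptide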
Numbers stand for hits; i = inactive; nt = no result shown. Sampled rows, rich in hits. Any-hit rate of the full collection: about 2.3%.

SMILES	Mcl1-Noxa inh	GLD-1 TGE inh	Mcl-1 Bim block	Bcl-xL primary	MCL1 BIM primary	Mcl1-Bid inh
Cc1ccccc1Nc1nc(NCc2ccco2)c2ccccc2n1	i	i	i	i	i	i
CC(=O)c1c(C)oc2c1cc(NS(=O)(=O)c1ccc(C(=O)O)cc1)c1ccccc12	nt	i	nt	i	i	nt
O=C(Nc1ccc(Cl)c(Cl)c1)Nc1ccc([N+](=O)[O-])cn1	52.7	i	nt	i	i	i
CCC[n+]1c2ccccc2cc2ccccc21	nt	i	nt	36.5	i	nt
CCC1Oc2ccc(C)cc2N(CC(=O)N(Cc2cccnc2)Cc2ccc(C)o2)C1=O (stereo not drawn)	63.6	i	i	i	i	70.5
COc1cc(C2C(C#N)=C(N)Oc3cc(C)n(CC4CCCO4)c(=O)c32)cc2c1OCO2 (stereo not drawn)	i	nt	i	nt	nt	i
O=C(CSc1cccc2cccnc12)N/N=C/c1cccc(O)c1	i	i	i	i	i	i
Cc1ccccc1SCC(=O)OCC(=O)Nc1ccc(N(C)C)cc1	61	i	i	i	i	i
COCCOC(=O)c1[nH]c2c(c1C)C(=O)CC(c1ccc(F)cc1)C2 (stereo not drawn)	i	i	i	i	i	i
O=c1cc(-c2ccc([N+](=O)[O-])cc2)nc2cc(-c3ccc(Cl)cc3)[nH]n12	97	i	i	i	i	87
O=[N+]([O-])c1ccc(CSc2nc3ccccc3o2)cc1	i	i	i	i	i	i
CCN(CC)S(=O)(=O)c1cc(NC(=O)CN2CCN(c3ccccn3)CC2)ccc1C	i	i	i	i	i	i
O=C(O)CSc1cc(C(=O)c2ccccc2O)cn2c(=O)c3c(-c4ccccc4)csc3nc12	86.5	i	i	i	i	i
CC(=O)Nc1ccc(NC(=O)CSc2nnc(-c3ccco3)o2)cc1	i	i	i	i	i	i
CC(=O)Nc1ccc(-c2csc(NC(=O)C3CC(=O)N(c4ccc5c(c4)OCCO5)C3)n2)cc1 (stereo not drawn)	87	i	nt	i	i	i
CCOC(=O)c1c(NC(=O)c2cc(-c3cccc(O)c3)on2)sc(C(C)=O)c1C	63.2	i	i	i	i	i
CC12CCC(=O)N1C(C(=O)OCc1c(Cl)cccc1Cl)CS2 (stereo not drawn)	nt	i	nt	i	i	nt
CCOC(=O)c1oc2ccccc2c1COC(=O)CNC(=O)c1cccc(C)c1	nt	i	nt	i	i	nt
CCCCn1c(SCC(=O)c2ccc(O)c(O)c2)nc2ccsc2c1=O	55	i	i	i	i	i
O=C(O)COc1ccc(Br)cc1/C=C1/SC(=O)N(CC(=O)N2CCCC2)C1=O	i	i	i	i	i	i
O=C(Nc1ccc(F)cc1)Nc1ccc([N+](=O)[O-])cn1	i	i	i	i	i	i
C=CCc1ccc(OCCCN2CCCC(C)C2)c(OC)c1 (stereo not drawn)	i	i	i	i	i	59
O=C(Cn1c(-c2ccccc2)noc1=O)N1CCC(Cc2ccccc2)CC1	i	i	40	i	i	i
CCn1c(CSc2nc3ccccc3s2)nnc1SCC(=O)c1ccc(O)c(O)c1	62	i	i	i	i	i
Cn1c2c(c(=O)n(C)c1=O)C(NS(=O)(=O)c1ccc(Cl)cc1)(C(F)(F)F)C(=O)N2 (stereo not drawn)	53	i	i	i	i	i
SMILES	Mcl1-Noxa inh	GLD-1 TGE inh	Mcl-1 Bim block	Bcl-xL primary	MCL1 BIM primary	Mcl1-Bid inh
CC(C)[C@H](NC(=O)Cc1ccccc1)C(=O)OCc1cc(=O)n2c(n1)sc1ccccc12	76	i	i	i	i	i
CCOC(=O)c1ccc(NC(=O)N2CCCCCC2)cc1	nt	i	nt	i	i	nt
O=C1c2cccnc2C(Nc2ccc(F)c(Cl)c2)N1Cc1cccs1 (stereo not drawn)	i	i	i	i	i	52
CCC(C)OC(=O)C1=C(C)NC2=C(C(=O)C(C(=O)OC)C(C)C2)C1c1ccc(N(C)C)cc1 (stereo not drawn)	59.9	i	i	i	i	i
C=C(C)C(=O)Nc1cccc(C2=NOC3(C2)C[C@@H](C(N)=O)N(C(=O)C(=C)C)C3)c1 (stereo partly drawn)	82.3	i	nt	i	i	i
CC(OC(=O)c1ccc2c(=O)n3c(nc2c1)CCCCC3)C(=O)Nc1ccc(F)cc1Cl (stereo not drawn)	i	i	i	i	i	64
CCC(=O)Nc1nnc(Sc2ccc(N(C)C)cc2)s1	i	i	i	i	i	i
C=CCOc1c(/C=N\NC(N)=O)cccc1OC	i	i	nt	i	i	i
COc1ccc(NS(=O)(=O)c2ccc(N3CCCC3)c(NC(=S)Nc3cccc(S(=O)(=O)N(C)C)c3)c2)cc1	62	i	i	i	i	i
C=CCN1C(=O)/C(=C2/C(=O)N(CC(=O)O)c3ccccc32)S/C1=N/c1nccs1	89	nt	i	nt	nt	i
CCN(C(=O)COC(=O)CSc1ccccc1)c1c(N)n(Cc2ccccc2)c(=O)[nH]c1=O	nt	i	nt	i	i	nt
Cc1ccc(S(=O)(=O)Nc2nc3ccccc3nc2NCc2ccco2)cc1	i	i	i	40	43	i
Cc1ccc(-c2n[nH]c(=S)n2/N=C/C=C/c2ccccc2[N+](=O)[O-])cc1	i	i	i	i	i	i
CN(c1ccc(OCC(=O)OCC(=O)Nc2ccccc2)cc1)S(=O)(=O)c1cccs1	i	i	i	i	i	i
Cc1ccc(N=Nc2ccc(O)c(/C=N\NC(=O)c3ccc(N)cc3)c2)cc1C	86.3	i	i	i	i	i
CC(C)OCCCNCC(O)c1ccccc1 (stereo not drawn)	i	i	i	i	i	i
CC(C)(C)NCC(O)COc1ccccc1C(C)(C)C (stereo not drawn)	54	i	i	i	i	i
CN(C)c1cc[n+](CC(=O)c2ccc(OC(F)F)cc2)cc1	i	i	nt	i	i	i
Cc1ccc(Nc2nc3ccccc3s2)c(C)c1	i	i	i	i	i	i
COc1ccc(-n2nc3cc(C)c(N)c(Br)c3n2)cc1	89	i	i	i	i	i
Cc1cccc2c1c1ccc3c(c1n2C)C(=O)C=CC3=O	108	nt	nt	nt	nt	i
CCN(Cc1ccccc1)c1ccc(/C=N/N2CCOCC2)cc1	64.4	i	i	i	i	i
Cc1cc(C)c(C)c(OCC(O)CN2CCN(c3ccccn3)CC2)c1 (stereo not drawn)	nt	i	nt	i	i	nt
CCOC(=O)c1c(NC(N)=O)sc(C)c1C	i	i	i	i	i	i
CSCCC(NC(=O)COc1ccccc1)C(=O)N(C)CC(=O)Nc1c(C)cccc1C (stereo not drawn)	nt	i	nt	i	i	nt
SMILES	Mcl1-Noxa inh	GLD-1 TGE inh	Mcl-1 Bim block	Bcl-xL primary	MCL1 BIM primary	Mcl1-Bid inh
COc1cc(/C=N/Nc2nc3ccccc3[nH]2)ccc1O	i	i	i	i	i	i
COCCCNC(=O)c1c(N)n(/N=C/c2ccccn2)c2nc3ccccc3nc12	nt	nt	i	nt	nt	nt
c1ccc(NC2=Nc3cccc4cccc2c34)cc1	i	i	i	i	i	i
COc1ccc(NC(=O)Cn2ncc(Cl)c(Cl)c2=O)cc1S(=O)(=O)N1CCOCC1	78.0	i	i	i	i	i
CCN(CC(=O)Nc1ccc(NC(C)=O)cc1)C(=O)CSc1ncnc2sc(C)c(C)c12	nt	i	nt	i	i	nt
Cc1ccc(C(=O)Nc2ccccc2C(=O)Nc2ccccn2)cc1Cl	nt	i	nt	i	i	nt
Cc1ccccc1Nc1nnc(SCC(=O)NC(=O)NCc2ccco2)s1	56	i	i	i	i	i
Cc1nn(-c2ccccc2[N+](=O)[O-])c(=O)c2ccccc12	i	i	i	i	i	i
CCCCN(C(=O)C(C)Oc1ccc(Br)cc1)c1c(N)n(Cc2ccccc2)c(=O)[nH]c1=O (stereo not drawn)	nt	i	nt	i	i	nt
